# Screening data as filed in PubChem BioAssay.
# eIF4H inh – inhibitors of RNA binding by human eIF4H; Q15056; inhibition, % at 35 µM; 0.94% of 290,000 active; eIF4H fluorescence polarization binding assay;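 also: calls also rest on retests at 20 µM and on dose response follow-up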
# PABP FP inh – blocks human PABP binding to poly(A) RNA; fluorescence polarization; P11940; AID 2014; 1% of 290,000 active; inhibition, % at 35 µM;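 also: calls also rest on retests at 20 µM and on dose response follow-up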
# CRFR2-BP antag – antagonists of CRF-binding protein/CRF-R2 receptor complex | HEK293 CRF-R2/CRF-BP, CRF-induced calcium fluorescence | inhibition, % at 11.8 µM | 0.59% of 350,000 active;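 active = inhibition of the ligand-induced calcium signal above about 50% at the single tested concentration, limit read from the data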
# PHOSPHO1 inh – PHOSPHO1 (human) inhibition; recombinant PHOSPHO1, absorbance phosphatase assay; inhibition, % at 13.3 µM; 1.1% of 290,000 active; in the data active = inhibition above about 60%
# Target sequence (Q8TCT1 whole entry, looked up): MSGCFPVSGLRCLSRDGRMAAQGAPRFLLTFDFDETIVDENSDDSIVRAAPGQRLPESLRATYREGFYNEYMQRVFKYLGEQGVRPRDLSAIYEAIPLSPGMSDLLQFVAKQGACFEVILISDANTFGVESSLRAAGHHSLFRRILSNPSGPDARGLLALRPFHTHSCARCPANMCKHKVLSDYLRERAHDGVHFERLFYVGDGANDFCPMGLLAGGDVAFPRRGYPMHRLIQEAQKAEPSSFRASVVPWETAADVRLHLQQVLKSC
# PABP1 MLLE inh – blocks PAM2 peptide binding to the PABP1 MLLE domain; inhibition, % at 20 µM; 0.36% of 360,000 active; GST-MLLE / FITC-PAM2 fluorescence polarization; in the data active = inhibition above about 35%, passing the limit was not always enough;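 also: plate controls were DMSO wells with GST-MLLE for no effect and wells lacking GST-MLLE protein for full effect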
# * hit, by the source's call; u = inconclusive; x = not tested or not shown; + = active, no number; ! = a repeat was not active. Hits are enriched below; roughly 2.6% of the tested compounds scored in any of these assays. Unless noted, no rule for the calls is given here.
SMILES,eIF4H inh,PABP FP inh,CRFR2-BP antag,PHOSPHO1 inh,PABP1 MLLE inh
CC1C2C(c3ccccc3)N(C)C(=O)N(C)C2N(C)C(=O)N1C (centres undefined),57*,56*,-8,4,21
O=c1c2ccccc2nc(SCc2nc3ccccc3s2)n1CCCO,-9,33,-25,-42,8
CC(Nc1ccc(Br)cc1)C(=O)Nc1cccc(S(=O)(=O)N2CCOCC2)c1 (centres undefined),x,x,90*,x,-4
CC(=O)c1c(C)[nH]c(C(=O)CSc2nc3ccccc3c(=O)n2CCCN2CCOCC2)c1C,3,-6,-3,-25,-6
C=CCc1ccccc1OCC(=O)OCCNC(=O)c1cccnc1,3,-6,-20,71*,13
S=C(Nc1cccc2ccccc12)NN1CCCCCC1,x,x,-14,x,25
CC(/C=C\c1cccnc1)=C/C(=O)O,73*!,8,9,4,5
S=C(Nc1cccc2ccccc12)NN1CCOCC1,-7,0,-39,94*,-8
CCOCCCNC(=O)C(c1ccc(Cl)cc1)N(Cc1ccc2c(c1)OCO2)C(=O)CNC(C)=O (centres undefined),-4,4,1,40,5
CCc1ccc(N=C2NC(=O)/C(=C/c3cc(Br)c(OCC(=O)O)c(OC)c3)S2)cc1,81*,37,24,35,-16
O=C(c1ccco1)N1CCN=C1SCc1ccccc1Cl,-5,-3,101*,-15,10
CCOc1ccccc1CNc1ccc(O)cc1,51,36*,5,-17,4
N#Cc1ccsc1NC(=O)c1cccc([N+](=O)[O-])c1,14,0,63*,-5,2
COC(CNC(=O)c1ccc(Cn2c(=S)[nH]c3cc4c(cc3c2=O)OCO4)cc1)OC,-1,-10,9,79*,-49
Cc1cc(O)c(Sc2ccc(Cl)cc2)c(=O)[nH]1,x,x,1,x,13
O=C(NCc1cccc(F)c1)c1[nH]c(C(F)(F)F)nc1-c1ccccc1,x,x,x,x,2
CCN(CC(=O)Nc1cccc(C#N)c1)CC(=O)Nc1cccc(OC)c1,-7,-26,10,63*,-12
Cc1ccc(NC(=O)COc2ccc(/C=C3/SC(=Nc4ccccc4)N(Cc4cccnc4)C3=O)cc2)cc1,58*,79*,-3,2,-18
COc1ccc(Cl)cc1NC(=O)CN(C)C(=O)c1ccc(-n2nc(C)cc2C)cc1,x,x,19,x,-67
CCN(CC)C(=O)c1csc(COCCO)n1,x,x,x,x,-10
O=C1c2nc3cc(-c4ccco4)[nH]n3c(=O)c2CN1Cc1ccccc1,85*,85*,3,36,12
O=c1c2c(nc3c(-c4ccccc4)c[nH]n13)CCC2,-7,5,-9,45,15
Cc1ccccc1CN1C[C@@H]2C[C@@H](c3cn[nH]c3-c3ccccc3)N3CCC[C@@]23C1=O,1,1,-6,20,-10
CCn1c(SCc2cccc(F)c2)nnc1-c1ccncc1,1,1,5,52,-2
Cc1cccc(Nc2nc(-c3ccc4c(c3)OCCO4)cs2)c1,-6,4,0,73*,18
SMILES,eIF4H inh,PABP FP inh,CRFR2-BP antag,PHOSPHO1 inh,PABP1 MLLE inh
O=C(CCC(=O)N1CCOc2ccccc21)NC1CCCCCC1,-6,4,74*,7,4
O=C(COc1ccc(S(=O)(=O)N2CCOCC2)cc1)N1CCN(c2ccccc2)CC1,-3,-10,15,68*,-1
Cc1ccc(NC(=O)C2CCN(S(=O)(=O)c3cccs3)CC2)c(O)c1,-1,3,-10,62*,-15
CC(=O)Nc1ccc(/C(C)=N/NS(=O)(=O)c2ccc(C)cc2)cc1,-3,1,6,5,3
CC(C)N1C(=O)S/C(=C\c2ccc(-c3ccc(Cl)c(C(=O)O)c3)o2)C1=O,29,20,0,29,3
Cc1nc2ccccc2c(=O)n1N(c1ccccc1)c1ccccc1,4,-9,4,43,69
CC(=O)Nc1ccc2nc3ccccc3nc2c1,35,36,84*,-113,42*
c1coc(Cn2c(SCc3nc4ccccc4[nH]3)nnc2-c2cccs2)c1,2,4,-11,92*,-115
O=C(Nc1ccc2nc3ccccc3nc2c1)c1ccc(Br)cc1,16,-9,-2,11,-8
O=c1[nH]c(/C=C\c2ccc(O)c(O)c2)nc(O)c1[N+](=O)[O-],50*,41*,-9,34,8
CCn1c(-c2ccc(Cl)cc2)n[nH]c1=S,-15,-4,-3,71*,-5
O=C1CCCCN1CCC(=O)N1CCCC(N2CCN(c3cccc(Cl)c3)CC2)C1 (centres undefined),-11,-11,-13,-32,-11
CN1CCN(c2cc(N3CCN(C(=O)c4ccco4)CC3)c3c4c(onc24)-c2ccccc2C3=O)CC1,93*,86*,17,15,-99
CC(Oc1cccc(Cl)c1)C(=O)NNC(=O)c1cccnc1 (centres undefined),x,x,68*,x,1
CN(C)NC(=S)Nc1ccc2nc(-c3ccccn3)c(-c3ccccn3)nc2c1,u,-1,-17,-15,9
O=[N+]([O-])c1ccc(CSc2ccc(S(=O)(=O)N3CCOCC3)cn2)cc1,x,x,16,x,37*
NC(=O)SCC(=O)Nc1ccc(Cl)cc1,9,-3,-10,41,22
COc1ccc(-c2ccc3c(N)c(C(=O)c4ccc(OC)c(OC)c4)sc3n2)cc1,6,22,9,63*,-54
S=C(Nc1ccc2c(c1)OCO2)Nc1ccc2c(c1)OCO2,112*,+,-17,-12,23
O=C(COc1cccnc1[N+](=O)[O-])N1CCc2ccccc2C1,-1,-10,0,61*,-14
COc1cc(OC)nc(Nc2nc(C(N)Cc3ccc(C(F)(F)F)cc3)cs2)n1 (centres undefined),x,x,x,x,-13
CC(=O)Nc1ccc(-c2ccnc3c2CC(C)(C(=O)NCc2ccc(N4CCN(C)CC4)cc2)O3)cc1 (centres undefined),x,x,x,x,-12
CC(=O)c1ccc(NC(=O)C(C)OC(=O)COc2ccc(C#N)cc2)cc1 (centres undefined),+,120*,4,-34,5
O=C1c2ccccc2C(=O)C1c1ccnc2ccccc12,0,8,-2,-1,-14
CCOC(=O)N(C)c1c(CC)nc2c(OCc3ccc(Cl)cc3)cccn12,x,x,x,x,-11
SMILES,eIF4H inh,PABP FP inh,CRFR2-BP antag,PHOSPHO1 inh,PABP1 MLLE inh
COc1ccc(CC(N)c2csc(NC(=O)c3cccc(OC(F)(F)F)c3)n2)cc1 (centres undefined),x,x,x,x,-10
N[C@@H](Cc1cnc[nH]1)C(=O)Nc1ccc2ccccc2c1,x,x,21,x,-14
CSc1nc2c(=S)[nH]c(=S)[nH]c2s1,x,x,x,x,39*
CN(C)c1ccc(CNC(=O)C2Cc3c(-c4ccccc4Oc4ccccc4)ccnc3O2)cc1 (centres undefined),x,x,x,x,-3
Cc1nc(SCC(=O)N2CCCC2=O)c2c(C)c(C)sc2n1,x,x,-10,x,19
CN1/C(=C\C(=O)c2cccc([N+](=O)[O-])c2)Sc2ccccc21,11,-2,-4,28,39*
